Mtb hypoxia inh: PubChem AID 1159583; M. tuberculosis hypoxia-regulated fluorescent reporter, fluorescence; fluorescence inhibition, % (no concentration beside the values); 300,000 tested, 0.1% active; in the data active = fluorescence inhibition mostly above about 23%, no sharp cut-off; inactive = mostly below about 17%
ugtP null kill: growth inhibition of ugtP-null S. aureus, primary screen, RN4220 ugtP deletion, OD600. 16 h. growth inhibition, % (no concentration beside the values). 330,000 tested, 0.54% active; in the data active = growth inhibition above about 68%
Sa RN4220 lethal: growth inhibition of S. aureus RN4220, primary screen, OD600 | 16 h | inhibition, % (concentration not given with the values) | 330,000 tested, 0.33% active; in the data active = inhibition above about 85%
A number is an active result; n = inactive; x = not tested or not shown; + = active, no number. Most compounds without a hit are left out; they make up all but 0.68% or so of the library.

SMILES	Mtb hypoxia inh	ugtP null kill	Sa RN4220 lethal
COc1cc(OC)cc(-c2sc3ccc(OC)cc3c2-c2ccc(OCCN3CCCCC3)cc2)c1	n	n	n
C#CCOCCOCCOCCNc1nc(N2CCN(C(=O)C(CCCCN)n3cc(C(N)CO)nn3)CC2)nc(N2CCN(C(=O)C(Cc3ccc(O)cc3)n3cc(C(N)CC(C)C)nn3)CC2)n1 (stereo not given)	n	n	n
O=c1c2ccccc2nc(/C=C/c2ccccc2)n1-c1ccccc1O	n	97	96
c1ccc(C2C3CN(CC4CCCCC4)C(c4ccccc4)C34CC2(c2ccccc2)C4)cc1 (stereo not given)	n	n	n
O=C(CNC(=O)C(=Cc1ccc(F)cc1)NC(=O)c1ccccc1)OCc1ccccc1	n	n	n
Cc1ccc(O)c(-c2cc(-c3cccc(Br)c3)n[nH]2)c1	n	n	86.9
COC(=O)N1CC=CC(c2ccc(OC)cc2)N(Cc2ccc(F)cc2)C(=O)C1 (stereo not given)	n	n	n
C=CCn1c(O)c(C2=c3ccccc3=NC2=O)sc1=Nc1nccs1	n	n	n
CC(C)(C)C1CCc2c(sc(NC(=O)CSc3ncn[nH]3)c2C#N)C1 (stereo not given)	n	88.4	n
[O-][n+]1c2cc(C(F)(F)F)ccc2c2n1CCN=C2c1ccc(Cl)cc1	x	n	n
Oc1ccccc1C1SC(c2ccccc2O)SC(c2ccccc2O)S1 (stereo not given)	n	99.7	99.9
Fc1ccc(CSc2ncnc3sc4c(c23)CCCC4)cc1	n	83	n
Fc1ccc(NC(=S)NN=Cc2ccccc2Cl)cc1	n	86.3	n
COC1C=C2CCN(C)C2C2c3cc4c(cc3C(=O)OC12)OCO4 (stereo not given)	n	n	n
COc1ccc(C2CC(=O)C=C(c3ccc4c5c(cccc35)CC4)C2)cc1 (stereo not given)	n	n	n
CCOC(=O)C(=NNc1ccc(Br)cc1)N1CCN(c2ccccc2OC)CC1	n	n	n
O=[N+]([O-])c1cccc(S(=O)(=O)Nc2ccc(S(=O)(=O)Nc3nccs3)cc2)c1	n	n	n
O=C1C2C(c3ccc(F)cc3)N3C(=O)N(c4cccc(Cl)c4)C(=O)[C@@]3(Cc3ccccc3)C2C(=O)N1C1CCCCC1 (stereo not given in full)	n	n	n
NC(=O)CCC1NC(=O)C(CO)NC(=O)c2cc([N+](=O)[O-])cc(I)c2NCCC(C(N)=O)NC(=O)C(Cc2ccc(O)cc2)NC1=O (stereo not given)	n	n	n
CC1=C(C(=O)Nc2ccccc2)C(c2ccc(C)cc2)N=C(Nc2nc3ccccc3o2)N1 (stereo not given)	37	n	n
C#CCOCCOCCOCCNc1nc(N2CCN(C(=O)Cn3cc(CCCN=C(N)N)nn3)CC2)nc(N2CCN(C(=O)C(C(C)O)n3cc(CCCCN)nn3)CC2)n1 (stereo not given)	n	n	n
O=C(/C=C/c1cccc([N+](=O)[O-])c1)NCc1ccc2c(c1)OCO2	x	n	n
CC1(C(=O)NN=Cc2ccccc2)CC1(Br)Br (stereo not given)	n	n	n
CCOc1ccc(-n2c(C)cc(C(=O)NS(=O)(=O)c3ccc(C)cc3)c2C)cc1	n	92	n
CC1(C)SC2C(NC(=O)C3(N)CCCCC3)C(=O)N2C1C(=O)O (stereo not given)	n	101	100
SMILES	Mtb hypoxia inh	ugtP null kill	Sa RN4220 lethal
O=C(O)CCc1ccc(-c2ccc(Br)cc2)n1-c1cccc(O)c1	n	85	n
COc1ccccc1C(=O)NNC(=S)NC(=O)c1sc2ccccc2c1Cl	n	n	n
NC(=S)NN=Cc1ccc(C=NNC(N)=S)cc1	x	n	n
O=C(COC(=O)C=Cc1cccs1)NC(=O)Cc1ccccc1	n	n	n
COCc1ccc(-c2c(-c3cccc(OC)c3)sc3ccc(OC)cc23)cc1	n	n	n
CCCCCC(=O)NNC(=O)c1c(O)c2ccccc2n(CC)c1=O	n	n	n
Cc1ccc(S(=O)(=O)N2CCN(c3ncnc4scc(-c5ccccc5)c34)CC2)cc1	n	n	91
O=S(=O)(c1cccc(F)c1)N1CCN(c2ncnc3scc(-c4ccc(F)cc4)c23)CC1	n	99	97
CN(C)C(=O)C1CC1C(O)C(CO)NC(=O)C(Cc1ccccc1)NC(=O)OC(C)(C)C (stereo not given)	n	n	n
COc1ccc(N2CC(C(=O)N3CCN(c4ccccc4F)CC3)CC2=O)cc1 (stereo not given)	n	n	n
O=C1CCCCC=CCC(CC(=O)N(CCO)Cc2ccccc2)C(=O)NC(Cc2ccccc2)CO1 (stereo not given)	n	n	n
Cc1ccc(S(=O)(=O)N2C(c3cccc(Cl)c3)CC=C(C(=O)O)C2c2cccc(Cl)c2)cc1 (stereo not given)	n	n	n
CCOC(=O)C1C2COc3ccc(Cl)cc3C2N2C(=O)CN(Cc3ccc(OC)cc3)C(=O)[C@@]12C (stereo not given in full)	n	n	n
COc1ccc(-c2c(-c3cc(OC)cc(OC)c3)sc3ccc(OC)cc23)cc1	n	92	n
O=C(COC(=O)c1ccc(F)cc1)NCCc1ccc(F)cc1	n	n	n
CCCC(=O)OCCNc1cc(Sc2nc3ccccc3[nH]2)c2nonc2c1[N+](=O)[O-]	x	100.0	96.5
CCCCC(=O)NC(=S)Nc1cc([N+](=O)[O-])ccc1OC	n	+	n
